Data as given in ChEMBL document CHEMBL3988442, “University of Dundee, Small-Polar-MMV Screening Library” (2021).
In all, about 48,000 compounds went through this assay and about 13,000 (27%) showed an effect of 50% or more. This is one part of the list.

Tested on: Wolbachia pipientis
Assay: Anti-Wolbachia Cell-Based Screen
Type: functional
Set-up: scale not given: in the data most compounds retested in dose-response had high values
Settings: 5 µM

First: O=C(O)C(F)(F)F.O=C(O)C(F)(F)F.OCCN1CC2(CCN(CC3CC3)CC2)c2ccccc21
Second: Cn1ccnc1CN1CCC2(CC1)CC(Oc1cccnc1)C2.O=C(O)C(F)(F)F.O=C(O)C(F)(F)F
The “Percent Effect” value of the first is lower: -29.18% for the first, -13.8% for the second.

Compared with `CS(=O)(=O)N1CC2(CCN(c3nccs3)CC2)c2ccccc21`, `COc1cc(N2CCC3(CC2)CN(S(C)(=O)=O)c2ccccc23)ncn1` is higher in “Percent Effect” value: 6.686% for the first, 110.7% for the second.

Going from `COc1cc(N2CC3(CCN(c4ncccn4)C3)C2)ncn1` to `COc1cc(N2CC3(CCN(S(C)(=O)=O)C3)C2)ncn1.O=C(O)C(F)(F)F`, the “Percent Effect” value rises from -18.99% to -16.93%.

First: COc1cc(N2CCC3(CC2)CN(CCO)c2ccccc23)ncn1
Second: COc1cc(N2CCC(c3nccn3Cc3cccnc3)CC2)ncn1
The “Percent Effect” value of the first is higher: 112.4% for the first, 2.829% for the second.

Compared with `CCc1ccc(C2COCCN2C(=O)Nc2ccc(C#N)cc2)o1` (stereo not given), `CC(O)CN1CCC(CNCc2ccc(C#N)cc2)CC1` (stereo not given) is higher in “Percent Effect” value: -6.805% for the first, 2.816% for the second.

Going from `COCc1noc(-c2ccc(N3CCCCC3CCCO)nc2)n1` (stereo not given) to `Cc1oc(-c2ccsc2)nc1CN1CC[C@@H]2CCCC[C@H]2C1`, the “Percent Effect” value rises from 5.834% to 16.57%.

Compared with `NC1CCc2c(ccc(=O)n2CC2CC2)C1` (stereo not given), `CCn1c2c(ccc1=O)CC(N)CC2` (stereo not given) is higher in “Percent Effect” value: -25.6% for the first, -10.57% for the second.

Compared with `Cc1nc(Cn2c3c(ccc2=O)CC(N)CC3)cs1` (stereo not given), `Cc1nc(Cn2c3c(ccc2=O)CC(NC(N)=O)CC3)cs1` (stereo not given) is higher in “Percent Effect” value: 90.15% for the first, 99.56% for the second.

Compared with `NS(=O)(=O)CCN1CCOC(c2ccc(Cl)cc2)C1` (stereo not given), `OCCCN1CCOC(c2ccc(F)cc2)C1` (stereo not given) is higher in “Percent Effect” value: -9.973% for the first, 108.3% for the second.

Compared with `CCc1n[nH]c(C2CN(CCc3ccncc3)CCO2)n1` (stereo not given), `Fc1ccc(C2CN(CCc3ccncc3)CCO2)cc1` (stereo not given) is higher in “Percent Effect” value: 1.737% for the first, 89.73% for the second.

Going from `CCNC(=O)NC(=O)CN1CCOC(c2cccc(Br)c2)C1` (stereo not given) to `CCNC(=O)NC(=O)CN1CCOC(c2ccccc2Cl)C1` (stereo not given), the “Percent Effect” value rises from -11.97% to 0.5373%.

Compared with `c1ccc(C2CN(CCc3ccncc3)CCO2)cc1` (stereo not given), `Clc1ccccc1C1CN(CCc2ccncc2)CCO1` (stereo not given) is higher in “Percent Effect” value: 114.6% for the first, 118% for the second.

Compared with `Cc1cc2[nH]c(CN3CCOC(c4ccc(F)cc4)C3)cc(=O)n2n1` (stereo not given), `CCc1nccn1CCC(=O)N1CCOC(c2ccc(F)cc2)C1` (stereo not given) is higher in “Percent Effect” value: -0.7414% for the first, 5.391% for the second.

Going from `COc1cccc(C2CN(CCc3ccncc3)CCO2)c1` (stereo not given) to `COc1ccc(CNC2CCN(CCc3ccncc3)CC2)cc1O`, the “Percent Effect” value falls from 114.5% to -10.08%.

Compared with `Cc1ccc(-c2nc(CN3CCOC(c4ccccc4)C3)cs2)o1` (stereo not given), `Cc1nc(C)n(CC2CN(CCc3ccccc3Cl)CCO2)n1` (stereo not given) is lower in “Percent Effect” value: 7.737% for the first, -35.87% for the second.

Compared with `CCN(CC)Cc1nc2c(o1)CN(C(=O)c1ccc3[nH]ccc3c1)C2.O=CO`, `COc1nc2ccccc2cc1CN1CCCC(CNC(C)=O)C1` (stereo not given) is higher in “Percent Effect” value: 2.766% for the first, 6.31% for the second.

Going from `O=C(NC1CC1)N1Cc2[nH]nc(COCC3CC3)c2C1` to `COCCN1C[C@H]2CC[C@@H]1CN(C(=O)CCc1n[nH]c(C)c1C)C2`, the “Percent Effect” value rises from -7.793% to 0.4749%.

Going from `CCc1nc(CCNC(=O)NC2CCC(=O)N(C)C2)sc1C` (stereo not given) to `CCN1Cc2nc(OC)c(CNC(=O)C3CCCN(C)C3)cc2C1=O` (stereo not given), the “Percent Effect” value rises from -4.769% to 93.23%.

Compared with `CN(C)c1cccc(C(=O)N2CCCc3cc(OC(F)(F)F)ccc32)c1`, `COc1cccc(N2CC3(CCN(Cc4nccn4C)C3)CC2=O)c1.O=C(O)C(F)(F)F` (stereo not given) is higher in “Percent Effect” value: 5.74% for the first, 13.06% for the second.

Compared with `CN(CC1CCC1)C(=O)Nc1cccnc1-n1cncn1`, `O=C(CCn1cncn1)Nc1ccc(F)cc1OCC1CC1` is lower in “Percent Effect” value: -2.5% for the first, -2.529% for the second.

Going from `COc1ncccc1CN1Cc2nccn2CC(Cn2cccn2)C1` (stereo not given) to `COc1ncccc1CN1Cc2nccn2CC(CN2CCCC2)C1` (stereo not given), the “Percent Effect” value falls from 99.64% to 87.46%.

Going from `CS(=O)(=O)N1Cc2nccn2CC(CN2CCCC2)C1` (stereo not given) to `Cc1ccc(CC(=O)N2Cc3nccn3CC(Cn3cccn3)C2)cc1` (stereo not given), the “Percent Effect” value falls from -0.3251% to -9.367%.

Compared with `CNC(=O)c1cnc2n1CCN(Cc1cccnc1OC)C2`, `Cc1nc(CN2CCC(CNC(=O)Nc3ccccn3)CC2)oc1C` is higher in “Percent Effect” value: -12.45% for the first, 15.98% for the second.

Going from `COC(=O)CCNC(=O)c1ccc(NC(=O)N(C)CC(C)C)cc1` to `CN(C)c1ccc(C(=O)NCCCc2ccccn2)cn1`, the “Percent Effect” value falls from 21.34% to 11.7%.

Compared with `CN(C)c1ccc(CCNC(=O)NCc2ccc(N(C)C)nc2)cc1`, `CN(C)c1ccc(CNC(=O)NCCc2cccs2)cn1` is higher in “Percent Effect” value: 5.041% for the first, 93.45% for the second.

First: CC(C)c1nc(CCNC(=O)NCc2ccnc(N(C)C)c2)cs1
Second: CN(C)c1ccc(CNC(=O)NCCc2ccccn2)cn1
The “Percent Effect” value of the first is lower: 6.649% for the first, 91.3% for the second.

Compared with `CN(C)c1ccc(CNC(=O)NCCc2cn3ccccc3n2)cn1`, `Cc1ccccc1C1(O)CCN(C(=O)CCc2cn3ccccc3n2)C1` (stereo not given) is lower in “Percent Effect” value: 118.9% for the first, -1.584% for the second.

First: Cc1cc(CNC(=O)NCc2cccs2)ccc1S(C)(=O)=O
Second: CN(C)c1ncc(CNC(=O)Nc2ccccc2C(F)(F)F)n1C
The “Percent Effect” value of the first is lower: -12.59% for the first, 9.124% for the second.

Going from `COCc1nc2n(n1)CCCC2Nc1nc(C(C)C)ns1` (stereo not given) to `COCc1nc(CNC2CCCc3c2cnn3C(C)(C)C)cs1` (stereo not given), the “Percent Effect” value rises from -13.74% to -7.69%.

Compared with `CN1CCN(S(=O)(=O)N2CCCCC2CCc2ccc(O)cc2)CC1` (stereo not given), `COc1ccc(CN2CCN(C(C)=O)CC2)cc1SC(F)(F)F` is lower in “Percent Effect” value: -0.6049% for the first, -8.503% for the second.

Compared with `CCn1cc(CN2CCCn3nc(CNS(C)(=O)=O)cc3C2)c(C)n1`, `CCc1[nH]c2c(CNC(=O)C3CCCN(C)C3)cc(C)cc2c1C` (stereo not given) is lower in “Percent Effect” value: -7.534% for the first, -27.93% for the second.

First: CC(C)=CCCC1(C)C=Cc2c(cc(C)n(CCC(=O)O)c2=O)O1 (stereo not given)
Second: CC(C)=CCCC1(C)C=Cc2c(cc(C)n(CC(=O)O)c2=O)O1 (stereo not given)
The “Percent Effect” value of the first is higher: 110.1% for the first, 107.4% for the second.

First: Cc1cc2c(c(=O)n1CCC(=O)O)C=CC(C)(C)O2
Second: CNC(=O)c1ccc(=O)n(Cc2csc(C(C)(C)C)n2)c1
The “Percent Effect” value of the first is higher: 159.6% for the first, 14.6% for the second.

Going from `CCn1c(C)nnc1SCCNC(=O)c1cnc(C(C)(C)C)nc1O` to `CC1(NC(=O)Cc2csc(C(C)(C)C)n2)CCS(=O)(=O)C1` (stereo not given), the “Percent Effect” value falls from -1.576% to -4.538%.

First: CN(C)C(=O)N1CCN(CCCOc2ccccc2)[C@H]2CS(=O)(=O)C[C@H]21
Second: COc1ccc(Oc2ccc(CNC(=O)C3CCS(=O)(=O)C3)cn2)cc1 (stereo not given)
The “Percent Effect” value of the first is lower: -34.84% for the first, -6.307% for the second.

Going from `Cc1ccc(N2CC3(CCN(Cc4nccn4C)C3)CC2=O)s1.O=C(O)C(F)(F)F` (stereo not given) to `Cn1cc(N2CC3(CCN(Cc4nccn4C)C3)CC2=O)cn1.O=C(O)C(F)(F)F` (stereo not given), the “Percent Effect” value falls from 20.39% to -13.1%.

First: Cn1ccnc1CN1CCC(F)(F)C2(CCN(c3cnccn3)C2)C1.O=C(O)C(F)(F)F (stereo not given)
Second: Cn1ccnc1CN1CCC(F)(F)C2(CCN(c3cccnc3)C2)C1.O=C(O)C(F)(F)F.O=C(O)C(F)(F)F (stereo not given)
The “Percent Effect” value of the first is higher: 108.4% for the first, 75.41% for the second.

Compared with `Cc1cnn(C(C)C2CC2)c1NC(=O)c1cnccn1` (stereo not given), `CN1CCN(c2cc(NC(=O)c3cnccn3)ncn2)CC1` is lower in “Percent Effect” value: 2.38% for the first, -2.529% for the second.

First: O=C(CCC1CCCCC1)NCc1nnc2ccccn12
Second: CCN1Cc2nc(OC)c(CNC(=O)CCC3CCCC3)cc2C1=O
The “Percent Effect” value of the first is lower: -0.7171% for the first, 102.4% for the second.

Compared with `CCN1Cc2nc(OC)c(CNC(=O)C3CCS(=O)(=O)CC3)cc2C1=O`, `CCc1[nH]c2c(CNC(=O)C3CCS(=O)(=O)CC3)cc(C)cc2c1C` is lower in “Percent Effect” value: 82.23% for the first, -6.161% for the second.

Compared with `Cc1cc(C(F)(F)F)nc(CNC(=O)CCC2CCCN(C)C2)n1` (stereo not given), `Cc1ccc(N2CCCC(NCc3ccncc3)C2)nn1` (stereo not given) is lower in “Percent Effect” value: 9.588% for the first, 1.645% for the second.

First: O=C(NCCc1nnc2n1CCCCC2)N1CCC2(CCOC2)C1 (stereo not given)
Second: CCN(C(=O)c1cc2c([nH]c1=O)CCCC2=O)C1CCCCC1
The “Percent Effect” value of the first is lower: 10.36% for the first, 14.13% for the second.

Compared with `Cc1cnn(C2CCCN(C(=O)c3c(C)oc4nc[nH]c(=O)c34)C2)c1` (stereo not given), `Cc1cc(C(=O)N2C[C@H]3CC[C@@H]2CN(Cc2ccccn2)C3)nc(N)n1` is higher in “Percent Effect” value: -0.5439% for the first, 2.343% for the second.

First: Cc1cc(N2CCC(Cc3cnccn3)C2)ncn1 (stereo not given)
Second: Cc1cc(N2CCC(Cc3ncccn3)C2)ncn1 (stereo not given)
The “Percent Effect” value of the first is higher: 100.8% for the first, 90.07% for the second.

Going from `COc1cc(N2CC[C@H]3OCC[C@@]3(COc3nccc(C)n3)C2)ncn1` to `COc1cc(N2CCCC(c3nccn3Cc3cccnc3)C2)ncn1` (stereo not given), the “Percent Effect” value falls from -2.077% to -16.56%.

Going from `Cc1cc(N2CCC(Cc3cccnc3)CC2)ncn1` to `Cc1cc(N2CCC(Cc3cccnc3)C2)ncn1` (stereo not given), the “Percent Effect” value falls from 156% to 84.65%.

First: Cc1cc2c(N3CCCC(OCc4cccnc4)C3)ncnc2s1 (stereo not given)
Second: Cc1cc(N2CCC(Cc3ccncc3)C2)ncn1 (stereo not given)
The “Percent Effect” value of the first is lower: 0.4664% for the first, 95.84% for the second.

Going from `C[C@@H]1CN(c2cc(N3CCC(O)CC3)ncn2)C[C@@]1(O)C1CCC1` to `Cc1cc(N2CCCC2c2cnccn2)ncn1` (stereo not given), the “Percent Effect” value falls from 2.327% to -8.281%.

First: COCCO[C@H]1CCN(c2cc(OC)ncn2)[C@H]1Cc1ccncc1
Second: CC(=O)c1c(F)cccc1N1CCC(Cc2cccnc2)CC1
The “Percent Effect” value of the first is lower: -8.224% for the first, -2.782% for the second.

First: Cn1nc2c(cc1=O)CN(Cc1coc(-c3cccs3)n1)CC2
Second: Cl.NCCc1cn(Cc2ccccn2)c2ccccc12
The “Percent Effect” value of the first is lower: 1.365% for the first, 119.5% for the second.

Compared with `NC(=O)CCn1cc(CNCCCc2ccncc2)c2ccccc21`, `CS(=O)(=O)N[C@@H]1CCO[C@]2(CCN(CC3CCOCC3)C2)C1.O=C(O)C(F)(F)F` is higher in “Percent Effect” value: -11.7% for the first, -3.641% for the second.

Going from `COC1COC2(CCN(CC3CCOCC3)CC2)C1.O=C(O)C(F)(F)F` (stereo not given) to `COC1COC2(CCN(CC3CC3)CC2)C1.O=C(O)C(F)(F)F` (stereo not given), the “Percent Effect” value falls from 105.7% to 95.93%.

With `CS(=O)(=O)N[C@H]1CCO[C@]2(CCN(CC3CCOCC3)C2)C1.O=C(O)C(F)(F)F` the “Percent Effect” value was 0.7443%.
